PfHsp40 rescue: rescue of yeast from PfHsp40 toxicity, primary screen, S. cerevisiae, ATP luminescence | S. cerevisiae expressing PfHsp40, growth rescue | growth rescue, % at 12.5 µM | actives 0.68% (n = 340,000); in the data active = growth rescue above about 28%, passing the limit was not always enough;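 also: yeast W303a lacking pdr1 and pdr3 grown in galactose medium; growth measured after three days at 30 °C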
Sa RN4220 lethal: growth inhibition of S. aureus RN4220, primary screen, OD600; actives 0.33% (n = 330,000); 16 h; inhibition, % (concentration not given with the values); AID 1259311, 2017; in the data active = inhibition above about 85%;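 also: plate controls were untreated cells for no effect and reference antibiotic for full effect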
CCHF vOTU inh-1: CCHFV vOTU protease inhibitors, primary screen, biochemical, Pep-AMC substrate, fluorescence; inhibition, % at 11.5 µM; Crimean-Congo hemorrhagic fever virus L polyprotein viral ovarian tumor (vOTU) protease …; actives 0.55% (n = 370,000); AID 651958, 2012; also: 0% = vehicle wells with enzyme and 100% = no enzyme wells
Sa ugtP lethal: growth inhibition of ugtP-null S. aureus, primary screen, RN4220 ugtP deletion, OD600. 16 h. growth inhibition, % (test concentration not listed). actives 0.54% (n = 330,000). AID 1259309, 2017; in the data active = growth inhibition above about 68%;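 also: plate controls were untreated wells for no effect and antibiotic for full effect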
BH1578 lux ind: inducers of Vibrio cholerae quorum light production without autoinducers, primary screen, BH1578 luxS cqsA deficient, single point; activation, % at 18.7 µM; actives 0.16% (n = 350,000); V. cholerae BH1578 lux reporter, luminescence, 6 h; AID 588436, 2011; in the data active = activation mostly above about 9.7%, no sharp cut-off
Mtb hypoxia rep: PubChem AID 1159583; M. tuberculosis hypoxia-regulated fluorescent reporter, fluorescence; fluorescence inhibition, % (no concentration beside the values); actives 0.1% (n = 300,000); in the data active = fluorescence inhibition mostly above about 23%, no sharp cut-off; inactive = mostly below about 17%
CCHF vOTU inh-2: CCHFV vOTU protease inhibitors, confirmation, biochemical, Pep-AMC substrate, fluorescence; inhibition, % at 11.5 µM; actives 17% (n = 1,900); shares compounds with CCHF vOTU inh-1; Recombinant CCHFV vOTU
* marks the source's active call; other numbers are inactive results. Hits are enriched below; roughly 1.7% of the tested compounds scored in any of these assays. Rule as the data show it, unless noted: active = inhibition above about 30%; inactive = the rest.

Screening COC1C(OC(=O)/C=C/C=C/C=C/C=C/C(=O)O)CCC2(CO2)C1C1(C)OC1CC=C(C)C (stereo not given) (tested in a mixture with another compound) returned PfHsp40 rescue -2.8, CCHF vOTU inh-1 30.3*, BH1578 lux ind inactive and CCHF vOTU inh-2 3.3.
Screening COc1cccc(NP(=O)(Oc2ccccc2)Oc2ccccc2)c1 returned PfHsp40 rescue -0.5, Sa RN4220 lethal 2.9, CCHF vOTU inh-1 29.9*, Sa ugtP lethal -20.1, BH1578 lux ind inactive, Mtb hypoxia rep 4.5 and CCHF vOTU inh-2 5.1.
Cc1ccc(NCc2ccc(O)c3ncccc23)cc1 was read as PfHsp40 rescue -0.4, Sa RN4220 lethal 7.9, CCHF vOTU inh-1 3.6, Sa ugtP lethal 5.6, BH1578 lux ind -0.2 and Mtb hypoxia rep 2.7.
For O=C(NCCc1ccccc1)C1CC=CC2CCN(Cc3ccc(Cl)c(Cl)c3)C(=O)C21 (stereo not given) the results were Sa RN4220 lethal -1.2, Sa ugtP lethal 5.7 and Mtb hypoxia rep 10.0.
`CC(=O)Nc1ccc(OCC(O)Cn2c3ccccc3c3ccccc32)c(C)c1` (stereo not given) gave PfHsp40 rescue 8.7, Sa RN4220 lethal 0.3, CCHF vOTU inh-1 2.6, Sa ugtP lethal -34.5, BH1578 lux ind -0.4 and Mtb hypoxia rep 7.9.
C=CCN1C(=O)/C(=C/c2ccc(OC(C)=O)c(OCC)c2[N+](=O)[O-])SC1=S was read as PfHsp40 rescue -0.5, Sa RN4220 lethal 99.0*, CCHF vOTU inh-1 30.2*, Sa ugtP lethal 100.0*, BH1578 lux ind -0.4, Mtb hypoxia rep -6.7 and CCHF vOTU inh-2 82.0*.
`Cc1[nH][nH]c(=O)c1C(c1ccc(-c2ccc(F)cc2)o1)c1c(C)[nH][nH]c1=O` gave PfHsp40 rescue -0.7, Sa RN4220 lethal 0.2, CCHF vOTU inh-1 45.8*, Sa ugtP lethal 4.2, BH1578 lux ind inactive, Mtb hypoxia rep -0.7 and CCHF vOTU inh-2 -8.5.
COc1cccc2c1C(=O)c1c(O)c3c(c(O)c1C2=O)C[C@@](O)(C(=O)CO)C[C@@H]3O[C@H]1C[C@H](N)[C@H](O)[C@H](C)O1 was read as PfHsp40 rescue 146.1*, CCHF vOTU inh-1 40.8*, BH1578 lux ind -0.3 and CCHF vOTU inh-2 30.5*.
For Cc1ccc(-n2ncc(C#N)c2N=CN(C)C)cc1 the results were Sa RN4220 lethal 3.9, Sa ugtP lethal -1.6 and Mtb hypoxia rep 4.1.
`Cc1ccc(S(=O)(=O)N2[C@@H](c3ccc(C(C)(C)C)cc3)C(C(=O)O)=CC[C@H]2c2ccc(C(C)C)cc2)cc1` gave PfHsp40 rescue 0.5, Sa RN4220 lethal 96.8*, CCHF vOTU inh-1 46.9*, Sa ugtP lethal 88.3*, BH1578 lux ind inactive, Mtb hypoxia rep -1.5 and CCHF vOTU inh-2 14.6.
Screening COc1cccc(CN(C)C(=O)CSCC(=O)Nc2cc(C)on2)c1OC returned PfHsp40 rescue -0.3, Sa RN4220 lethal -0.2, CCHF vOTU inh-1 -7.5, Sa ugtP lethal 5.7, BH1578 lux ind -0.6 and Mtb hypoxia rep 3.1.
For CCOC(=O)c1c(-c2ccccc2)[nH]c2ccc(O)cc12 the results were PfHsp40 rescue 1.7, Sa RN4220 lethal 5.0, CCHF vOTU inh-1 33.8*, Sa ugtP lethal -14.9, BH1578 lux ind -1.0 and CCHF vOTU inh-2 -17.1.
Screening COC(=O)C1=CC(C(=O)OC)C2C3=C(C(=O)C2(C)C)C(c2ccccc2)C2C(=O)N(C)C(=O)C2C3C1 (stereo not given) returned Sa RN4220 lethal -1.6, Sa ugtP lethal -2.1 and Mtb hypoxia rep -3.4.
Screening NS(=O)(=O)c1ccc(Nc2ccc([N+](=O)[O-])c3nonc23)cc1 returned PfHsp40 rescue 0.2, Sa RN4220 lethal 8.0, CCHF vOTU inh-1 30.9*, Sa ugtP lethal 5.0, BH1578 lux ind -0.4, Mtb hypoxia rep 20.0 and CCHF vOTU inh-2 16.9.
For CC(C)c1c(C(=O)NN=Cc2cccc(OCc3ccccc3)c2)nnn1-c1nonc1N the results were Sa RN4220 lethal 30.3, Sa ugtP lethal 15.6 and Mtb hypoxia rep -3.7.
`CC1=NN(c2cccc(Cl)c2)C(=O)C1` gave PfHsp40 rescue -0.6, Sa RN4220 lethal 8.0, CCHF vOTU inh-1 44.5*, Sa ugtP lethal 3.1, BH1578 lux ind -0.2, Mtb hypoxia rep 15.4 and CCHF vOTU inh-2 2.4.
`O=c1c2ccccc2nc(/C=C/c2ccc(F)cc2)n1-c1ccccn1` gave Sa RN4220 lethal 10.2, Sa ugtP lethal -5.5 and Mtb hypoxia rep 6.8.
`CC(CC(=O)c1ccccc1)=NCCCN=C(C)CC(=O)c1ccccc1` gave CCHF vOTU inh-1 35.1*, BH1578 lux ind inactive and CCHF vOTU inh-2 1.7.
Screening COC(=O)[C@@]12CCCN1C(c1ccc(-c3cccc(Cl)c3)c(OC)c1)C1C(=O)N(C)C(=O)C12 (stereo not given in full) returned Sa RN4220 lethal -1.1, Sa ugtP lethal -3.2 and Mtb hypoxia rep 14.4.
Screening CCCCc1c(-c2ccccc2OC)ncn1CCc1ccccc1Cl returned CCHF vOTU inh-1 31.4* and CCHF vOTU inh-2 9.1.
`CC(C)C[C@H](NC(=O)c1[nH]cnc1C(=O)N[C@@H](C)C(=O)OC(C)(C)C)C(=O)OC(C)(C)C` gave PfHsp40 rescue 20.3, CCHF vOTU inh-1 30.3*, BH1578 lux ind -0.4 and CCHF vOTU inh-2 32.2*.
Screening O=C(Cn1cc(COC(=O)c2c3ccccc3cc3ccccc23)nn1)c1ccc(O)cc1 returned CCHF vOTU inh-1 34.1* and CCHF vOTU inh-2 -22.9.
Screening CN1CCN(C(=O)C2=CC(c3csc4ccccc34)CC(OCc3ccc(CO)cc3)O2)CC1 (stereo not given) returned Sa RN4220 lethal 3.0, Sa ugtP lethal -2.2 and Mtb hypoxia rep -11.2.
Screening NC(=O)C1CCN(C2=C(Cl)C(=O)c3ccccc3C2=O)CC1 returned PfHsp40 rescue -0.2, Sa RN4220 lethal 20.6, CCHF vOTU inh-1 57.7*, Sa ugtP lethal 20.7, BH1578 lux ind -0.2, Mtb hypoxia rep 8.9 and CCHF vOTU inh-2 82.9*.
Screening Cc1cc(C)c(S(=O)(=O)Nc2nnc(CC(C)C)s2)c(C)c1 returned PfHsp40 rescue 0.5, Sa RN4220 lethal 9.5, CCHF vOTU inh-1 30.0*, Sa ugtP lethal -7.5, BH1578 lux ind -0.3, Mtb hypoxia rep -15.0 and CCHF vOTU inh-2 -16.9.
CCOc1ccc(C(=O)Nc2ccc(N3CCN(C)CC3)cc2)cc1 was read as PfHsp40 rescue 0.1, Sa RN4220 lethal 6.1, CCHF vOTU inh-1 -8.6, Sa ugtP lethal 11.3, BH1578 lux ind -1.2 and Mtb hypoxia rep 18.2.
COc1ccc(C(=O)NN=C(C)c2ccc(N3CCCCC3)cc2)cc1 was read as Sa RN4220 lethal 3.5, Sa ugtP lethal -4.6 and Mtb hypoxia rep 4.5.
